Experimental data from PubChem BioAssay (Tox21).
Records with an inconclusive call do not appear. Where a call stands in place of a potency, no number is given. The source made the active and inactive calls. Calls come from the whole dose curve.

test: p53 small molecule agonists, cell-based qHTS assay with human liver microsomes (AID 1963577); settings: HCT-116 p53RE-bla with human liver microsomes, ratio, 16 h; series mostly up to 66 µM;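 note: p53 response element beta-lactamase reporter cells with liver microsomes plus NADPH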
Text: National Center for Advancing Translational Sciences [NCATS]
Division of Preclinical Innovation [DPI]
U.S. Environmental Protection Agency [EPA]
National Institutes of Environmental Health Sciences [NIEHS]
National Toxicology Program [NTP]
U.S. Food and Drug Administration [FDA]
p53, a tumor suppressor protein, is activated following cellular insult, including DNA damage and other cellular stresses. The activation of p53 regulates cell fate by inducing DNA repair, cell cycle arrest, apoptosis, or cellular senescence. The activation of p53, therefore, is a good indicator of DNA damage and other cellular stresses. […] The activation of the reporter gene under culture conditions can be detected by fluorescence intensity.
Tox21 Assay Protocol Summary:
The p53RE-bla cells were dispensed at 4,000cells/3ul/well in 1536-well black-clear bottom plates. After the assay plates were incubated at 37 C, 5% CO2 incubator for 5 hours, 23 nL of compounds dissolved in DMSO, positive controls or DMSO only was transferred to the assay plate. Following compound addition, 3 uL of human liver microsomes (XenoTech, Kansas City, KS) at final concentration of 0.5 mg/mL and 1uL of Beta-Nicotinamide adenine dinucleotide 2-phosphate (NADPH) at final concentration of 0.5 mg/mL were transferred to the assay plate. The plates were incubated at 37 C for 16 hours. 1 uL of LiveBLAzer detection mixture was added to each well and the plates were incubated at room temperature in the dark for 2 h.

SMILES	Potency
CCCCCCCCCCCCSC#N	inactive
Cc1nc(N)nc(N)c1-c1ccc(Cl)c(Cl)c1	inactive
CCCCCCCCCCCCCCCCC(C(=O)O)C(O)(CC(=O)O)C(=O)O (stereo not given)	inactive
O=C1CCc2ccc(OCCCCN3CCN(c4cccc(Cl)c4Cl)CC3)cc2N1	inactive
O=C1NC(=O)C2CC=CCC12 (stereo not given)	inactive
CCC(C)OC(=O)N1CCCCC1CCO (stereo not given)	inactive
O=c1[nH]nc(-c2ccc([N+](=O)[O-])o2)o1	inactive
CC1(C)[C@@H](O)CC[C@]2(C)[C@H]3C(=O)C=C4[C@@H]5C[C@@](C)(C(=O)O)CC[C@]5(C)CC[C@@]4(C)[C@]3(C)CC[C@@H]12	inactive
O=C(O)Cc1cc(I)c(Oc2ccc(O)c(I)c2)c(I)c1	inactive
CCOc1cccc(-n2cc(C(=O)N3CCN(c4cc(C(=O)O)c5ccccc5c4)CC3)nc2-c2ccc(C)cc2)c1	inactive
CCN(CC)c1ccc(N=Nc2ccccc2)cc1	inactive
CCCCNc1cc(C(=O)O)cc(S(N)(=O)=O)c1Oc1ccccc1	inactive
COc1cc(/C=C/c2ccccc2)oc(=O)c1	inactive
CCN(Cc1cccc(S(=O)(=O)O)c1)c1ccc(C(=C2C=CC(=[N+](CC)Cc3cccc(S(=O)(=O)[O-])c3)C=C2)c2ccccc2)cc1	inactive
CCOC(=O)CC(O)(CC(=O)OCC)C(=O)OCC	inactive
CCCCCCCCCCCCCCOS(=O)(=O)O	inactive
Cc1c(C(=O)O)cccc1[N+](=O)[O-]	inactive
CC(=O)c1ccc(OCC(=O)N2CCCCC2)cc1	inactive
CC(C)=CC(C)(C)C	inactive
C/C(=C\c1ccc(C(=O)O)cc1)c1ccc2c(c1)C(C)(C)CCC2(C)C	inactive

SMILES	Potency
CCCCC[C@H](O)/C=C/[C@H]1[C@H](O)CC(=O)[C@@H]1C/C=C\CCCC(=O)O	inactive
C=CC[N+]1([C@H]2C[C@H]3[C@@H]4CC[C@H]5C[C@H](OC(C)=O)[C@@H](N6CCCCC6)C[C@]5(C)[C@H]4CC[C@]3(C)[C@H]2OC(=O)CC)CCCCC1	inactive
CC1=NN(c2cc(Cl)c(S(=O)(=O)O)cc2Cl)C(=O)C1N=Nc1ccc(S(=O)(=O)O)cc1 (stereo not given)	inactive
ClC(Cl)(Cl)c1ccc(C(Cl)(Cl)Cl)cc1	inactive
CCN1CCN(C(=O)N[C@@H](C(=O)N[C@@H]2C(=O)N3C(C(=O)O)=C(CSc4nnnn4C)CS[C@H]23)c2ccc(O)cc2)C(=O)C1=O	inactive
CC(COc1ccc(C(C)(C)C)cc1)OS(=O)OCCCl (stereo not given)	inactive
COc1ccccc1OCCNCC(O)COc1cccc2[nH]c3ccccc3c12 (stereo not given)	inactive
O=C(c1ccc(O)cc1)c1ccc(O)c(O)c1O	inactive
Cc1cccc(C)c1NC(=O)CN1CCN(CCCC(c2ccc(F)cc2)c2ccc(F)cc2)CC1	inactive
CCCCCCCCC(CCCCCC)C(=O)O (stereo not given)	inactive
C=CC(=C)CCC=C(C)C	inactive
CCC(=O)/C=C/c1ccc(OC)cc1	inactive
CC1=Nc2ccccc2C1(C)C	inactive
O=C(O)Cc1cc(I)c(Oc2cc(I)c(O)c(I)c2)c(I)c1	inactive
c1ccc2c(c1)ccc1c3ccccc3ccc21	inactive
Cc1c(C(=O)NN2CCCCC2)nn(-c2ccc(Cl)cc2Cl)c1-c1ccc(Cl)cc1	inactive
CC(C)(C)c1cc(O)c(C(C)(C)C)cc1O	inactive
CC(C)(C)c1cc(CO)cc(C(C)(C)C)c1O	inactive
O=[N+]([O-])C1(Br)COCOC1	inactive
CCN(CC)c1ccc(C(=C2C=CC(=[N+](CC)CC)C=C2)c2cc(S(=O)(=O)O)ccc2S(=O)(=O)[O-])cc1	inactive
